TIM10 inh: growth inhibitors of TIM10 yeast strain; S. cerevisiae TIM10 strain growth, BacTiter-Glo luminescence, 24 h; inhibition, % at 10 µM; actives 1.4% (n = 330,000); AID 463195;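 active means inhibition of 40% or more at the single tested concentration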;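 further: wild-type TIM10 isogenic control strain grown at permissive 25 °C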
PfHsp90 yeast 2: growth inhibition of yeast expressing Plasmodium Hsp90. S. cerevisiae expressing PfHsp90, BacTiter-Glo ATP, 48 h; yeast lacking PDR1 and PDR3 efflux regulators. inhibition, % at 9.4 µM. actives 0.32% (n = 310,000);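 active means every replicate shows inhibition above about 80%, whatever the replicate mean, limit read from the data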;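 further: 0% = DMSO neutral controls and 100% = 20 µM radicicol positive controls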
SKKanGAS inh: blocks kanamycin growth of S. pyogenes SKKanGAS strain. BacTiter-Glo, 6 h. inhibition, % at 7.5 µM. actives 1.3% (n = 300,000);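 active means mean replicate score, as percent of positive control median, at least 50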;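 further: strain carries kanamycin resistance gene driven by streptokinase promoter and grows in 40 µg/ml kanamycin; loss of luminescence reflects streptokinase promoter inhibition or plain growth inhibition; 0% = median of DMSO wells and 100% = positive control at its reference dose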
tim23-1 inh: inhibits growth of tim23-1 mutant yeast | S. cerevisiae tim23-1 growth, BacTiter-Glo luminescence, 24 h | inhibition, % at 20 µM | actives 1.3% (n = 330,000);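 active means growth inhibition of the mutant yeast at or above 50%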;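 further: temperature-sensitive mutant grown at 25 °C; plate controls were DMSO-treated mutant yeast for no effect and medium wells lacking yeast for full effect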
tim10-1 inh: inhibits growth of tim10-1 mutant yeast. S. cerevisiae tim10-1 ts strain growth, BacTiter-Glo, 24 h. inhibition, % at 20 µM. actives 2.2% (n = 330,000). AID 463190;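 active means inhibition of at least 40%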;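 further: mutant grown at 25 °C; 0% = DMSO wells with yeast and 100% = wells holding no yeast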
tim10-1 conf: confirmation of tim10-1 mutant yeast growth inhibitors; shares compounds with tim10-1 inh; S. cerevisiae tim10-1 ts strain growth, BacTiter-Glo, 24 h; inhibition, % at 20 µM; actives 56% (n = 7,400);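 active means inhibition of yeast growth at or above a set limit in either of two repeat tests at 20 µM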;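 further: tim10-1 mutant grown at permissive 25 °C to find synthetic lethal compounds; 0% = DMSO yeast wells and 100% = medium wells without yeast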
The depositor's hits bear a star; . = no result given. Shown are actives, neighbours in structure and some others; about 4.4% of the full set was active somewhere.

SMILES	TIM10 inh	PfHsp90 yeast 2	SKKanGAS inh	tim23-1 inh	tim10-1 inh	tim10-1 conf
CC(C)[n+]1ccn(C2=C([O-])c3ccccc3C(=O)/C2=N\S(=O)(=O)c2ccccc2)c1	-1	-19	-7	11	-2	.
COc1ccc(C(=S)N2CCCCCC2)cc1	-4	.	1	4	40*	11
Cc1noc(C)c1CSCC(=O)N(C)CC(=O)Nc1ccccc1C(F)(F)F	10	17	.	13	-5	.
CC1CC(NC(=O)c2c(O)nc3ccccn3c2=O)CC(C)(C)C1 (centres undefined)	.	-8	.	.	.	.
O=[N+]([O-])c1ccc(COc2ccc(CN3CCCC3)cc2)cc1	.	-6	.	.	.	.
CC(C)NC(=S)N/N=C1\CCCCc2ccccc21	34	-12	13	35	57*	38*
Cc1ccc(S(=O)(=O)N2CCOCC2)cc1C(=O)OCC(=O)NCCc1ccccc1	3	-1	.	6	2	.
CCOC(=O)C1(CCc2ccccc2)CCN(C(=O)CCc2cnn(C)c2)CC1	15	-19	-16	27	42*	30*
CCOC(=O)c1cnc(-c2ccccc2O)nc1Cl	-8	-8	6	13	3	.
CCS(=O)(=O)N1Cc2ccccc2CC1C(=O)NCC12CC3CC(CC(C3)C1)C2 (centres undefined)	26	-23	8	35	40*	29
CCCCCCCC(=O)N/N=C/c1ccc(Br)cc1	32	-19	.	22	54*	6
COc1cc(OC)cc(C(=O)Nc2nc(-c3ccccc3)c(-c3ccccc3)o2)c1	21	6	90*	10	44*	33*
N#Cc1ccc(Cn2ccnc2C(=O)Nc2ccccc2)cc1	26	-5	-1	2	57*	27
COC(=O)C1(Cc2ccccc2)NC(c2ccc(F)cc2)C2C(=O)N(C)C(=O)C21 (centres undefined)	5	-5	4	23	19	.
Cc1cccc(CSCCNC(=O)CSCc2ccc([N+](=O)[O-])cc2)c1	20	-9	0	30	46*	28
N/C(=N\OC(=O)c1cccc(Br)c1)c1ccncc1	11	10	-4	12	41*	35*
Cc1c(Cl)cccc1NC(=O)CS(=O)(=O)c1ccccc1	-3	7	-5	-1	-4	.
Cc1ccc(S(=O)(=O)N(C)c2ccc(C(=O)N(C)Cc3nc4ccccc4c(=O)[nH]3)cc2)cc1	5	15	.	8	4	.
CCOCCCNC(=O)c1cn(CC)c2ccc(S(=O)(=O)N(C)C3CCCCC3)cc2c1=O	-9	7	1	11	16	.
COc1ccc2oc(=O)c(-c3csc(Nc4cccc(O)c4)n3)cc2c1	35	103*	27	35	45*	37*
Cc1ccc(NS(=O)(=O)c2ccc(-c3cnc(C4CC4)o3)cc2)cc1	-15	-8	-17	27	40*	-11
CC(OC(=O)c1cccc(S(=O)(=O)N2CCCCCC2)c1)C(=O)Nc1ccc(S(N)(=O)=O)cc1 (centres undefined)	-5	15	-5	17	6	.
CCC1CCCCN1C(=O)CSc1nnc(CNC(=O)COc2ccc(Cl)cc2)o1 (centres undefined)	24	23	-4	26	40*	20
Cc1oc(-c2ccc(Cl)cc2)nc1CS(=O)CC(=O)NC1CCCCC1 (centres undefined)	32	7	-1	41	40*	33*
OC(COc1ccc2ccccc2c1Br)Cn1cnc(-c2ccccc2)c1 (centres undefined)	-6	-25	56*	8	43*	44*
SMILES	TIM10 inh	PfHsp90 yeast 2	SKKanGAS inh	tim23-1 inh	tim10-1 inh	tim10-1 conf
C=C(C)c1nc(Oc2ccccc2)nc(Oc2ccccc2)n1	.	-20	.	.	.	.
CC(C)(O)C#Cc1ccc(CN2CCCC(CO)(Cc3cccc(Cl)c3)C2)cc1 (centres undefined)	11	4	-4	26	25	.
CCN(C(=O)COC(=O)COc1ccc(Cl)c(C)c1)C1CCS(=O)(=O)C1 (centres undefined)	-3	22	.	8	11	.
COc1ccc(NC(C)=O)cc1S(=O)(=O)N1CC=C(c2ccccc2)CC1	2	-5	.	-7	-6	.
C/C(=N\OCc1ccc(C#N)cc1)c1ccc(S(=O)(=O)N(C)C)cc1	10	-4	-5	33	42*	41*
CC(C)(Cc1cccc(CC(C)(C)C(=O)O)c1)C(=O)O	-4	13	1	-1	-2	.
CC(C)CC(=O)Nc1cccc(NC(=O)c2ccccc2Cl)c1	-3	-17	-2	25	5	.
O=S(=O)(CS(=O)(=O)c1ccccc1)c1ccccc1	.	-26	.	.	.	.
Cc1ccc2c(c1)C(=C(C#N)C#N)CCN2	.	-44	.	.	.	.
Cc1c(NC(=O)CSC(=S)N2CCCC2)c(=O)n(-c2ccccc2)n1C	-1	3	14	5	13	.
CC(C)(C)c1ccc2c(c1)OC(C(=O)N/N=C\c1ccc[nH]1)CO2 (centres undefined)	-41	0	-3	34	42*	-103
